# Measurements taken from publication PMC7862700, “An all-to-all approach to the identification of sequence-specific readers for epigenetic DNA modifications on cytosine”.
# Experiments:
# Test in all cases: DAPPL (digital affinity profiling via proximity ligation, sequencing); 10 mM Tris-HCl pH 7.5, 50 mM NaCl, 1 mM DTT, 4% glycerol, room temperature, 30 min; GST-TFs on glutathione beads, 16-mer random dsDNA library, 0.1% formaldehyde crosslink after washing; high values mean tight binding
# [1] = target: SPI1 (Homo sapiens, UniProt P17947 1-270); details: protein: recombinant; tags: N-terminal GST; dsDNA, one strand shown
# Procedure, shortened: (§1)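 Sequencing on an Illumina NextSeq500 followed washing, crosslinking with 0.1% formaldehyde, proximity ligation (BsaI/T4 ligase, 1 h, 37 °C) and PCR amplification of pools that had been incubated for 30 min at room temperature with 200 nmole of a random double-stranded 16-mer DNA library in Tris/NaCl/DTT/glycerol buffer. Each pool held DNA-barcoded human transcription factors, expressed in yeast as GST fusions and captured on glutathione beads, plus a tag-only sample. Binding signal is a hexamer's read frequency for a factor divided by its frequency in the tag-only sample.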
# [2] = target: T1, ETV2 (Homo sapiens, UniProt O00321 1-342); details: protein: recombinant; tags: N-terminal GST; dsDNA, one strand shown
# T1 sequence: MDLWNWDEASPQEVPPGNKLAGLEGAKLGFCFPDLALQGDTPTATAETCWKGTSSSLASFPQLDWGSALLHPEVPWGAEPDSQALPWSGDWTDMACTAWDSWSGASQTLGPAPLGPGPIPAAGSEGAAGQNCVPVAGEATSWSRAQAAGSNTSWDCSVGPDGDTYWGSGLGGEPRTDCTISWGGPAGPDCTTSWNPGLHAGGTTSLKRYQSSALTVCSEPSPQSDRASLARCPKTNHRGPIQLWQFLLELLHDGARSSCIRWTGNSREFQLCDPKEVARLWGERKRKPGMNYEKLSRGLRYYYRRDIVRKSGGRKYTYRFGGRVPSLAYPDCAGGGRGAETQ
# Procedure, shortened: as §1
# [3] = target: T2, ELF5 (Homo sapiens, UniProt Q9UKW6-2 1-255); details: protein: recombinant; tags: N-terminal GST; dsDNA, one strand shown
# T2 sequence: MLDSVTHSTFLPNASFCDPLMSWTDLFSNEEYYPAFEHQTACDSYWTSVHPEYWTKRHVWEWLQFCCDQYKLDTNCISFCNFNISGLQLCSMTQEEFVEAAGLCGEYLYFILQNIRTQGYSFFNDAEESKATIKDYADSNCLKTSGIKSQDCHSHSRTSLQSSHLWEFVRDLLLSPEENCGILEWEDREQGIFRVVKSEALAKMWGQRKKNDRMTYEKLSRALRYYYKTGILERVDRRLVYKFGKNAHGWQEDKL
# Procedure, shortened: as §1
# [4] = target: T3, FLI1 (Homo sapiens, UniProt Q01543 1-452); details: protein: recombinant; tags: N-terminal GST; dsDNA, one strand shown
# T3 sequence: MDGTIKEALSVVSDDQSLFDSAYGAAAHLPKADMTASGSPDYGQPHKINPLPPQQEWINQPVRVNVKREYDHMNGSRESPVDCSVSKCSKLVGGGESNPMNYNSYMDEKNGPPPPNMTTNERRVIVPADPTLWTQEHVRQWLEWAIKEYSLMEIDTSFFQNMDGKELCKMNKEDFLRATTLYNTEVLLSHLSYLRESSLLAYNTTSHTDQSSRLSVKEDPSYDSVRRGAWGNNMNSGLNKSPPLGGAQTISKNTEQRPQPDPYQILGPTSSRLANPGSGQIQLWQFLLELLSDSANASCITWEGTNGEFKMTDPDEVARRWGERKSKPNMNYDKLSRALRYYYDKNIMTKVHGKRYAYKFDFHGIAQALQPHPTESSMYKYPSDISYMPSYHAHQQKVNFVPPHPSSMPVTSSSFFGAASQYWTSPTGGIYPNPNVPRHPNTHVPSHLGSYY
# Procedure, shortened: as §1
# [5] = target: T4, FEV (Homo sapiens, UniProt Q99581 1-238); details: protein: recombinant; tags: N-terminal GST; dsDNA, one strand shown
# T4 sequence: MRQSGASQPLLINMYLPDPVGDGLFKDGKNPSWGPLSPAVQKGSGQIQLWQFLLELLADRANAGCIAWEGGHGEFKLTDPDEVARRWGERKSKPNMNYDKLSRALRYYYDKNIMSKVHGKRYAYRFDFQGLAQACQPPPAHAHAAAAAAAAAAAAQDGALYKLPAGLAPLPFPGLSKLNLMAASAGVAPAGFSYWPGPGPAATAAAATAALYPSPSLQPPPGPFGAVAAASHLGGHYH
# Procedure, shortened: as §1
# [6] = target: CRX (Homo sapiens, UniProt O43186 1-299); details: protein: recombinant; tags: N-terminal GST; dsDNA, one strand shown
# Procedure, shortened: as §1
# [7] = target: HSF1 (Homo sapiens, UniProt Q00613 1-529); details: protein: recombinant; tags: N-terminal GST; chain copies: 3; dsDNA, one strand shown
# Procedure, shortened: as §1
# Sequence of CRX (O43186 whole entry): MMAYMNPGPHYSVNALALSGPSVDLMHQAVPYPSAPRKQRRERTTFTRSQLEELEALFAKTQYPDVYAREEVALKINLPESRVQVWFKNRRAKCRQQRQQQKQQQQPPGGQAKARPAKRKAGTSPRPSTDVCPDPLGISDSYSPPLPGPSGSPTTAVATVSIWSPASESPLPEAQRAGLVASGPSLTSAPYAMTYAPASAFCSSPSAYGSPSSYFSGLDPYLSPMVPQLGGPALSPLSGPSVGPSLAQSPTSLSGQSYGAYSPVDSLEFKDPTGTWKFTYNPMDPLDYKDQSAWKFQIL
# Sequence of HSF1 (Q00613 whole entry): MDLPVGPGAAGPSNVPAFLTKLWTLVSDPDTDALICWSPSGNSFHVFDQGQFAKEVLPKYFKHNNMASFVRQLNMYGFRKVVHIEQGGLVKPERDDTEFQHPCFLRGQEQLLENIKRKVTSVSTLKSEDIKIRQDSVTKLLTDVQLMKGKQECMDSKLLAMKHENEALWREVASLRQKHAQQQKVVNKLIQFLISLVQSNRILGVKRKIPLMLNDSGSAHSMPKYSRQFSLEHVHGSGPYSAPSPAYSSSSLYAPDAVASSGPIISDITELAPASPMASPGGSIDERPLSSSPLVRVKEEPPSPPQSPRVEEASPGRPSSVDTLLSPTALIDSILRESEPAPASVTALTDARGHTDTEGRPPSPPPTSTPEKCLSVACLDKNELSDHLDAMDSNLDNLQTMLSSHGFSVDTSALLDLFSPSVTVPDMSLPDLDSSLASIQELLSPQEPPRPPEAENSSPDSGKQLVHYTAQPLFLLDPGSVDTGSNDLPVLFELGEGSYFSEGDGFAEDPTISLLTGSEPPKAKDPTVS
sequence,measurement,setting,value
AGTCCT,binding signal,[1],"1.2 fold enrichment (6-mer frequency, TF over GST control)"
same,binding signal,[2],"1.02 fold enrichment (6-mer frequency, TF over GST control)"
same,binding signal,[3],"1.17 fold enrichment (6-mer frequency, TF over GST control)"
CATAGC,binding signal,[2],"1.06 fold enrichment (6-mer frequency, TF over GST control)"
GTTGGT,binding signal,[1],"1.02 fold enrichment (6-mer frequency, TF over GST control)"
CCAAGT,binding signal,[4],"1.02 fold enrichment (6-mer frequency, TF over GST control)"
AGTACC,binding signal,[1],"1.03 fold enrichment (6-mer frequency, TF over GST control)"
same,binding signal,[2],"1.03 fold enrichment (6-mer frequency, TF over GST control)"
same,binding signal,[3],"1.02 fold enrichment (6-mer frequency, TF over GST control)"
CCACCG,binding signal,[1],"1.04 fold enrichment (6-mer frequency, TF over GST control)"
same,binding signal,[5],"1.26 fold enrichment (6-mer frequency, TF over GST control)"
same,binding signal,[3],"1.02 fold enrichment (6-mer frequency, TF over GST control)"
TATGAG,binding signal,[6],"1.1 fold enrichment (6-mer frequency, TF over GST control)"
GCCGGA,binding signal,[5],"1.59 fold enrichment (6-mer frequency, TF over GST control)"
same,binding signal,[3],"1.05 fold enrichment (6-mer frequency, TF over GST control)"
AACTGT,binding signal,[2],"1.15 fold enrichment (6-mer frequency, TF over GST control)"
GGATAC,binding signal,[2],"1.01 fold enrichment (6-mer frequency, TF over GST control)"
same,binding signal,[3],"1.02 fold enrichment (6-mer frequency, TF over GST control)"
GACCGG,binding signal,[5],"2.09 fold enrichment (6-mer frequency, TF over GST control)"
same,binding signal,[3],"1.08 fold enrichment (6-mer frequency, TF over GST control)"
GTCCGG,binding signal,[5],"1.15 fold enrichment (6-mer frequency, TF over GST control)"
same,binding signal,[3],"1.06 fold enrichment (6-mer frequency, TF over GST control)"
ATAGGG,binding signal,[1],"1.19 fold enrichment (6-mer frequency, TF over GST control)"
same,binding signal,[2],"1.08 fold enrichment (6-mer frequency, TF over GST control)"
same,binding signal,[3],"1.02 fold enrichment (6-mer frequency, TF over GST control)"
GGCTAT,binding signal,[1],"1.03 fold enrichment (6-mer frequency, TF over GST control)"
same,binding signal,[5],"1.06 fold enrichment (6-mer frequency, TF over GST control)"
same,binding signal,[2],"1.06 fold enrichment (6-mer frequency, TF over GST control)"
same,binding signal,[3],"1.02 fold enrichment (6-mer frequency, TF over GST control)"
GTACCA,binding signal,[1],"1.11 fold enrichment (6-mer frequency, TF over GST control)"
same,binding signal,[5],"1.01 fold enrichment (6-mer frequency, TF over GST control)"
GTGCCC,binding signal,[1],"1.07 fold enrichment (6-mer frequency, TF over GST control)"
same,binding signal,[5],"1 fold enrichment (6-mer frequency, TF over GST control)"
ATCCGT,binding signal,[5],"1.1 fold enrichment (6-mer frequency, TF over GST control)"
same,binding signal,[6],"1.08 fold enrichment (6-mer frequency, TF over GST control)"
same,binding signal,[3],"1.17 fold enrichment (6-mer frequency, TF over GST control)"
CAGTTC,binding signal,[1],"1.08 fold enrichment (6-mer frequency, TF over GST control)"
same,binding signal,[3],"1 fold enrichment (6-mer frequency, TF over GST control)"
CTGTAG,binding signal,[3],"1.01 fold enrichment (6-mer frequency, TF over GST control)"
GGACTT,binding signal,[1],"1.2 fold enrichment (6-mer frequency, TF over GST control)"
same,binding signal,[5],"1.4 fold enrichment (6-mer frequency, TF over GST control)"
same,binding signal,[2],"1.19 fold enrichment (6-mer frequency, TF over GST control)"
same,binding signal,[6],"1.08 fold enrichment (6-mer frequency, TF over GST control)"
same,binding signal,[3],"1.24 fold enrichment (6-mer frequency, TF over GST control)"
ATAGGC,binding signal,[5],"1.07 fold enrichment (6-mer frequency, TF over GST control)"
same,binding signal,[6],"1.14 fold enrichment (6-mer frequency, TF over GST control)"
AGCGTC,binding signal,[1],"1.06 fold enrichment (6-mer frequency, TF over GST control)"
same,binding signal,[5],"1.04 fold enrichment (6-mer frequency, TF over GST control)"
same,binding signal,[3],"1.04 fold enrichment (6-mer frequency, TF over GST control)"
GTGCCT,binding signal,[1],"1.15 fold enrichment (6-mer frequency, TF over GST control)"
same,binding signal,[2],"1.22 fold enrichment (6-mer frequency, TF over GST control)"
TAGGCC,binding signal,[5],"1.05 fold enrichment (6-mer frequency, TF over GST control)"
same,binding signal,[6],"1.21 fold enrichment (6-mer frequency, TF over GST control)"
GCCCGG,binding signal,[5],"1.04 fold enrichment (6-mer frequency, TF over GST control)"
same,binding signal,[3],"1.05 fold enrichment (6-mer frequency, TF over GST control)"
CTTAAG,binding signal,[4],"1.06 fold enrichment (6-mer frequency, TF over GST control)"
same,binding signal,[1],"1 fold enrichment (6-mer frequency, TF over GST control)"
same,binding signal,[5],"1.05 fold enrichment (6-mer frequency, TF over GST control)"
same,binding signal,[7],"1.7 fold enrichment (6-mer frequency, TF over GST control)"
same,binding signal,[2],"1.13 fold enrichment (6-mer frequency, TF over GST control)"
same,binding signal,[6],"2.69 fold enrichment (6-mer frequency, TF over GST control)"
same,binding signal,[3],"1.09 fold enrichment (6-mer frequency, TF over GST control)"
TAAGCA,binding signal,[4],"1.08 fold enrichment (6-mer frequency, TF over GST control)"
same,binding signal,[5],"1.04 fold enrichment (6-mer frequency, TF over GST control)"
same,binding signal,[7],"1.29 fold enrichment (6-mer frequency, TF over GST control)"
same,binding signal,[6],"1.7 fold enrichment (6-mer frequency, TF over GST control)"
same,binding signal,[3],"1.02 fold enrichment (6-mer frequency, TF over GST control)"
CTAGCC,binding signal,[4],"1.07 fold enrichment (6-mer frequency, TF over GST control)"
same,binding signal,[1],"1.1 fold enrichment (6-mer frequency, TF over GST control)"
same,binding signal,[7],"1.05 fold enrichment (6-mer frequency, TF over GST control)"
same,binding signal,[2],"1.06 fold enrichment (6-mer frequency, TF over GST control)"
GATTTA,binding signal,[4],"1.02 fold enrichment (6-mer frequency, TF over GST control)"
same,binding signal,[7],"1.54 fold enrichment (6-mer frequency, TF over GST control)"
same,binding signal,[2],"1.05 fold enrichment (6-mer frequency, TF over GST control)"
same,binding signal,[6],"2.33 fold enrichment (6-mer frequency, TF over GST control)"
ACCTAG,binding signal,[4],"1.01 fold enrichment (6-mer frequency, TF over GST control)"
same,binding signal,[1],"1.02 fold enrichment (6-mer frequency, TF over GST control)"
same,binding signal,[5],"1.03 fold enrichment (6-mer frequency, TF over GST control)"
same,binding signal,[7],"1.21 fold enrichment (6-mer frequency, TF over GST control)"
GATCTA,binding signal,[4],"1.12 fold enrichment (6-mer frequency, TF over GST control)"
same,binding signal,[1],"1 fold enrichment (6-mer frequency, TF over GST control)"
same,binding signal,[7],"1.41 fold enrichment (6-mer frequency, TF over GST control)"
same,binding signal,[2],"1.11 fold enrichment (6-mer frequency, TF over GST control)"
same,binding signal,[6],"1.41 fold enrichment (6-mer frequency, TF over GST control)"
same,binding signal,[3],"1.05 fold enrichment (6-mer frequency, TF over GST control)"
TCTAGA,binding signal,[4],"1.05 fold enrichment (6-mer frequency, TF over GST control)"
same,binding signal,[7],"6.17 fold enrichment (6-mer frequency, TF over GST control)"
same,binding signal,[6],"2.19 fold enrichment (6-mer frequency, TF over GST control)"
TCAATC,binding signal,[4],"1.08 fold enrichment (6-mer frequency, TF over GST control)"
same,binding signal,[1],"1.06 fold enrichment (6-mer frequency, TF over GST control)"
same,binding signal,[7],"1.13 fold enrichment (6-mer frequency, TF over GST control)"
same,binding signal,[2],"1.13 fold enrichment (6-mer frequency, TF over GST control)"
same,binding signal,[6],"1.33 fold enrichment (6-mer frequency, TF over GST control)"
